Test systems include SK-MEL-2 melanoma; EKVX NSCLC; SN12C renal; UO-31 renal; TK-10 renal; ACHN renal; CAKI-1 renal; A498 renal; CCRF-CEM leukemia; MOLT-4 leukemia; SR leukemia; OVCAR-8 ovarian; OVCAR-5 ovarian; OVCAR-4 ovarian; SK-OV-3 ovarian; IGROV1 ovarian; OVCAR-3 ovarian; HS 578T breast; NCI/ADR-RES ovarian; RPMI-8226 leukemia.
Common to all, as to test: NCI-60 one-dose screen, 48 h (100 = growth as untreated, 0 = no growth, -100 = all killed)
Details in all cases: 10 µM unless noted

This is part of a sample that, as a whole, favours compounds with a hit. Of some 83,000 tested, about 20% had one in any assay.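 Method: cells in 96-well plates; compound added at one concentration; 48 h incubation; percent growth measured; values under 10 scored active.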 A number with no mark means an inactive call. Active and inactive are the calls of the source.

Consider `O=C(Nc1c2ccccc2nc2ccccc12)c1ccccc1CN1C(=O)c2ccccc2C1=O`, for which the growth in the assay on SK-MEL-2 melanoma is 43%; with EKVX NSCLC, 43.1%; in the assay with SN12C renal it was 34.6%; with UO-31 renal it was 6.41% (active); with TK-10 renal, 45.6%; with ACHN renal, 10.8%. For the same molecule, the growth is 19.1% with CAKI-1 renal; -18.9% (active) in the assay with A498 renal; 40.8% in the assay with CCRF-CEM leukemia; 14.9% in the assay on MOLT-4 leukemia; 30.5% with SR leukemia; 31.3% with OVCAR-8 ovarian. The growth with OVCAR-5 ovarian was 40.1%; with OVCAR-4 ovarian it was 44.8%; with SK-OV-3 ovarian it was 35.6%; with IGROV1 ovarian, 21.4%; in the assay on OVCAR-3 ovarian it was 34.1%; in the assay with HS 578T breast, 21%. The growth in the assay on NCI/ADR-RES ovarian is 29.3%.

On to `COc1cc(C(=O)c2cnc(-c3cccc4[nH]ccc34)[nH]2)cc(OC)c1OC`, for which the growth was 39.9% with SK-MEL-2 melanoma; 42.4% in the assay with EKVX NSCLC; 31.1% in the assay on SN12C renal; 26.7% with UO-31 renal; 63.4% in the assay on TK-10 renal; 30.2% with ACHN renal. Besides, the growth in the assay on CAKI-1 renal was 16.7%; in the assay with A498 renal, -15.9% (active); in the assay on CCRF-CEM leukemia it was 10.3%; in the assay with MOLT-4 leukemia, 14.2%; in the assay with SR leukemia, 13.9%; in the assay with RPMI-8226 leukemia it was 15.8%. The growth was 50.1% in the assay on OVCAR-5 ovarian; 38.9% in the assay on OVCAR-4 ovarian; 35.6% with SK-OV-3 ovarian; 26.6% in the assay on IGROV1 ovarian; -18.1% (active) in the assay on OVCAR-3 ovarian; 30.9% with HS 578T breast. Also, the growth in the assay with NCI/ADR-RES ovarian is 11.2%.

Turning to `COc1ccc(N)c(N)c1`, the growth in the assay with SK-MEL-2 melanoma was 121%; with EKVX NSCLC, 105%; in the assay with SN12C renal it was 100%; with UO-31 renal it was 75.3%; in the assay on TK-10 renal, 113%; in the assay with ACHN renal, 97.3%. The growth is 94.4% with CAKI-1 renal; 95.1% in the assay on A498 renal; 83.1% in the assay with CCRF-CEM leukemia; 96.2% in the assay on MOLT-4 leukemia; 121% with SR leukemia; 108% in the assay on OVCAR-8 ovarian. The growth with OVCAR-5 ovarian is 110%; with OVCAR-4 ovarian, 103%; in the assay on SK-OV-3 ovarian, 96.9%; with IGROV1 ovarian, 107%; in the assay on OVCAR-3 ovarian it was 125%; with HS 578T breast it was 110%.

Turning to `C=C1C(=O)O[C@H]2[C@H]1CC/C(COC(=O)C(C)c1ccc(CC(C)C)cc1)=C\CC[C@@]1(C)O[C@@H]21` (some centres undefined), the growth is 36.7% with SK-MEL-2 melanoma; 46.2% with EKVX NSCLC; 35.2% with SN12C renal; -87.6% (active) in the assay on UO-31 renal; 62% in the assay with TK-10 renal; -94.6% (active) in the assay with ACHN renal. Also, the growth in the assay on CAKI-1 renal is 79.1%; with A498 renal, 92.7%; in the assay on CCRF-CEM leukemia, 4.97% (active); with MOLT-4 leukemia, -3.37% (active); with SR leukemia, -1.31% (active); in the assay with RPMI-8226 leukemia, -23% (active). Moreover, the growth with OVCAR-5 ovarian is 74.1%; with OVCAR-4 ovarian, 8.73% (active); in the assay with SK-OV-3 ovarian, 102%; with IGROV1 ovarian it was -69% (active); in the assay on OVCAR-3 ovarian, 1.75% (active); with HS 578T breast, -4.39% (active). Besides, the growth in the assay with NCI/ADR-RES ovarian is 14.6%.

With `NC(=O)C1(Nc2ccc(Br)cc2)CCCC1`, the growth in the assay on SK-MEL-2 melanoma was 101%; with EKVX NSCLC it was 92%; in the assay with SN12C renal it was 102%; in the assay on UO-31 renal it was 86.3%; in the assay with TK-10 renal, 104%; with ACHN renal it was 101%. Moreover, the growth with CAKI-1 renal is 103%; with A498 renal, 99.8%; with CCRF-CEM leukemia it was 99.8%; with MOLT-4 leukemia, 99%; in the assay on SR leukemia, 84.3%; with OVCAR-8 ovarian, 102%. For the same molecule, the growth in the assay with OVCAR-5 ovarian was 96.7%; in the assay with OVCAR-4 ovarian, 115%; in the assay with SK-OV-3 ovarian it was 103%; in the assay with IGROV1 ovarian, 108%; in the assay with OVCAR-3 ovarian it was 113%; in the assay on HS 578T breast, 111%. Moreover, in the assay with NCI/ADR-RES ovarian, the growth was 111%.

For the molecule `O=c1n(Cc2ccc3ccccc3c2)ccn1Cc1ccc2ccccc2c1`, the growth was 83% in the assay on SK-MEL-2 melanoma; 96.6% with EKVX NSCLC; 91.2% in the assay with SN12C renal; 86.5% in the assay with UO-31 renal; 82.7% in the assay on TK-10 renal; 74.3% in the assay on ACHN renal. Further, the growth is 90% with CAKI-1 renal; 105% in the assay with A498 renal; 117% in the assay on CCRF-CEM leukemia; 91.8% in the assay on MOLT-4 leukemia; 97% in the assay on SR leukemia; 104% in the assay with RPMI-8226 leukemia. Moreover, the growth was 82.1% in the assay with OVCAR-5 ovarian; 69.3% in the assay on OVCAR-4 ovarian; 90.5% with SK-OV-3 ovarian; 100% in the assay on OVCAR-3 ovarian; 86.9% in the assay on HS 578T breast; 86.8% with NCI/ADR-RES ovarian.

In the case of `CCc1ccc(Oc2c(-c3ccc(OCCc4cccc(C(F)(F)F)c4)cc3O)n[nH]c2C(F)(F)F)cc1`, the growth in the assay on SK-MEL-2 melanoma was 55.4%; in the assay with EKVX NSCLC it was 50.1%; in the assay on SN12C renal, 19.9%; in the assay on UO-31 renal it was 16.1%; in the assay with TK-10 renal, 58.4%; in the assay with ACHN renal, 16.6%. Besides, the growth was 63.3% in the assay on CAKI-1 renal; 35.9% in the assay with A498 renal; 11.6% with CCRF-CEM leukemia; 4.53% (active) in the assay on MOLT-4 leukemia; 47.3% with SR leukemia; 3.94% (active) with RPMI-8226 leukemia. For the same molecule, the growth in the assay with OVCAR-5 ovarian is 84.3%; with OVCAR-4 ovarian, 22%; in the assay on SK-OV-3 ovarian, 64.9%; in the assay with IGROV1 ovarian, 32.8%; in the assay with OVCAR-3 ovarian, 0.567% (active); in the assay on HS 578T breast it was 51.1%. The growth in the assay on NCI/ADR-RES ovarian is 42%.

`O=C(N/N=C/[C@@H](O)[C@H](O)[C@H](O)CO)c1ccc(NC(=O)c2cccnc2)cc1`: the growth was 120% in the assay with SK-MEL-2 melanoma; 100% in the assay with EKVX NSCLC; 97.1% in the assay on SN12C renal; 82.9% with UO-31 renal; 106% in the assay on TK-10 renal; 101% with ACHN renal. Moreover, the growth in the assay on CAKI-1 renal was 96.1%; with A498 renal, 102%; with CCRF-CEM leukemia, 98.5%; in the assay with MOLT-4 leukemia it was 113%; in the assay with SR leukemia, 95.7%; in the assay on OVCAR-8 ovarian, 105%. The growth with OVCAR-5 ovarian was 103%; in the assay with OVCAR-4 ovarian, 114%; in the assay on SK-OV-3 ovarian, 99.1%; with IGROV1 ovarian it was 109%; in the assay on OVCAR-3 ovarian, 112%; in the assay on HS 578T breast it was 104%. Also, in the assay with NCI/ADR-RES ovarian, the growth is 112%.

Consider `NCCCNc1nc2ccccc2c2c(=O)c3cccc(F)c3sc12`, for which the growth was 94.6% in the assay on SK-MEL-2 melanoma; 60.4% in the assay with EKVX NSCLC; 43.4% in the assay on SN12C renal; 16.4% in the assay with UO-31 renal; 54.2% in the assay with TK-10 renal; 8.21% (active) in the assay with ACHN renal. Further, the growth in the assay with CAKI-1 renal is 1.7% (active); with A498 renal it was 29.4%; in the assay with CCRF-CEM leukemia, 9.26% (active); with MOLT-4 leukemia, -14.7% (active); with SR leukemia, -16.7% (active); in the assay with OVCAR-8 ovarian, 29%. Moreover, the growth in the assay with OVCAR-5 ovarian was 66.9%; with OVCAR-4 ovarian it was 26.2%; with SK-OV-3 ovarian, 58.5%; with IGROV1 ovarian, 32.5%; with OVCAR-3 ovarian, 18.5%; in the assay with HS 578T breast it was 52.4%. The growth in the assay with NCI/ADR-RES ovarian was 30.3%.
